The list is not random: actives were taken first. Their share in the collection is about 0.61%.
BH1578 lux ind: inducers of Vibrio cholerae quorum light production without autoinducers; V. cholerae BH1578 lux reporter, luminescence, 6 h; activation, % at 18.7 µM; actives 0.16% (n = 350,000); AID 588436; in the data active = activation mostly above about 9.7%, no sharp cut-off
TcdB GH inh: TcdB glycohydrolase inhibition; AID 652162; P18177; actives 0.24% (n = 350,000); inhibition, % at 9.99 µM; TcdB glycohydrolase enzymatic assay, plate reader; in the data active = inhibition above about 10%
FadD28 binding: inhibitors of Mycobacterium tuberculosis FadD28 bisubstrate binding | inhibition, % at 12.5 µM | FadD28 bisubstrate probe binding, fluorescence polarization | actives 0.22% (n = 360,000) | AID 588549; in the data active = inhibition above about 8.5%, passing the limit was not always enough
Y pestis TopoI: blocks Yersinia pestis topoisomerase I activity; AID 504884; actives 0.064% (n = 360,000); Y. pestis Topo-I cleavage product accumulation, plate reader; activity, % at 10 µM; in the data active = activity above about 50%, passing the limit was not always enough
BioA inh: BioA (M. tuberculosis) enzyme inhibition; inhibition, % at 9.99 µM; AID 602481; actives 0.096% (n = 360,000); purified M. tuberculosis BioA enzyme, plate reader; in the data active = inhibition above about 40%
Numbers stand for hits; - = inactive; ? = inconclusive; . = no result given; + = active, no number.

SMILES	BH1578 lux ind	TcdB GH inh	FadD28 binding	Y pestis TopoI	BioA inh
O=C(CSc1nnc(COc2ccc(Cl)cc2)o1)N1c2ccccc2CCc2ccccc21	-	.	-	61	.
C[C@H]1CN([C@@H](C)CO)C(=O)c2cc(C#CC(C)(C)O)cnc2O[C@H]1CN(C)C(=O)C1CCCCC1	.	.	.	.	-
O=C(C[C@@H]1CC[C@@H]2[C@H](COC[C@H](O)CN2Cc2cccc(C(F)(F)F)c2)O1)NCc1ccccc1	.	-	.	.	-
O=C(O)CCCCCN1C(=O)/C(=C\c2ccc(-c3ccc(Cl)cc3)o2)SC1=S	-	-	-	-	-
COC(=O)c1ccccc1NC(=O)C1CC=CCC1C(=O)O (stereo not given)	-	.	-	-	-
CC(C)(C)OC(=O)NCc1ccc(NC(=O)c2nc[nH]c2C(=O)NCCNC(=O)c2[nH]cnc2C(=O)Nc2ccc(CNC(=O)OC(C)(C)C)cc2)cc1	-	.	-	79	-
CCN1[C@H](C(=O)NCc2ccccc2)[C@@H](CO)[C@@H]2Cn3c(ccc(-c4ccncc4)c3=O)[C@@H]21	.	-	.	.	-
O=S(=O)(c1ccccc1)N1CC[C@@H]2[C@H](CO)Nc3ccc(C#CC4CCCCC4)cc3[C@@H]21	.	-	.	.	.
Cc1ccc(C(=O)COC(=O)c2cc(=O)[nH]c3ccccc23)cc1	-	11.2	-	-	.
O=C(NN=Cc1cc(Br)c(O)c(Br)c1)c1ccccc1NS(=O)(=O)c1cccs1	-	14	?	-	-
O=C(C[C@@H]1CC[C@H]2[C@@H](COC[C@H](O)CN2C(=O)c2ccccn2)O1)NC1CCC1	.	17	.	.	-
COc1cccc2c1C(=O)c1c(O)c3c(c(O)c1C2=O)CC(O)(C(C)=O)CC3OC1CC(O)C(O)C(C)O1 (stereo not given)	-	-	65.9	-	.
CO[C@H]1CN(C)C(=O)c2cc(NC(=O)C3CC3)ccc2OC[C@@H](C)N(C(C)=O)C[C@H]1C	.	-	.	.	-
O=C1N=c2ccccc2=C1c1sc(=S)n(-c2ccc(O)cc2)c1O	-	-	-	-	-
C[C@H](CO)N1C[C@H](C)[C@@H](CN(C)C(=O)Nc2ccc3c(c2)OCO3)OCCCC[C@H](C)Oc2ccc(NC(=O)CCC(F)(F)F)cc2C1=O	.	-	.	.	-
O=C(NC(=S)Nc1ccc(O)cc1)c1cncc(Br)c1	-	15	-	-	.
ONC(=Nc1ccccc1Cl)c1ccccc1Cl	-	17	-	-	-
COc1ccc(CN(C)C[C@H]2Oc3c(NS(=O)(=O)c4ccccc4)cccc3C(=O)N([C@@H](C)CO)C[C@@H]2C)cc1	.	-	.	.	-
CCN(C[C@H]1[C@@H](c2ccc(-c3ccccc3F)cc2)[C@@H](CO)N1C(C)=O)C(C)=O	.	-	.	.	.
O=C(N/N=C/c1cccc([N+](=O)[O-])c1)c1ccc(Br)cc1	-	11	-	-	.
O=C(O)[C@@H]1[C@@H](CO)[C@@H]2Cn3c(ccc(-c4cncnc4)c3=O)[C@@H]2N1C(=O)C1CCC1	.	-	.	.	-
Nc1ccc2nc(-c3cccs3)[nH]c2c1	-	13	-	-	-
O=C(C[C@H]1CC[C@@H]2[C@H](COC[C@@H](O)CN2Cc2nccs2)O1)NCc1ccc(Oc2ccccc2)cc1	.	-	.	.	-
O=C1NC(=S)N(c2ccccc2)C(=O)/C1=C/c1ccco1	-	-	11	-	-
Cc1nc(SCC(=O)N2CCNC2=O)c(C#N)c(C)c1C	-	13	-	-	-
SMILES	BH1578 lux ind	TcdB GH inh	FadD28 binding	Y pestis TopoI	BioA inh
Cc1ccc(-c2nn(C)c(=O)c3ccccc23)cc1CO	17	.	-	-	-
O=C(O)C[C@@H]1CC[C@H](NC(=O)c2ccncc2)[C@@H](CO)O1	.	-	.	.	-
CN1C(=O)c2cc(NC(=O)Cc3cccs3)ccc2OC[C@H]2O[C@H](CC(=O)O)CC[C@H]21	.	-	.	.	-
Cc1ccc(S(=O)(=O)Nc2ccc3c(c2)C(=O)N([C@@H](C)CO)C[C@@H](C)[C@@H](CN(C)C(=O)NC(C)C)OCCCC[C@@H](C)O3)cc1	.	-	.	.	-
O=C(CC1C(=O)NCCN1Cc1ccccc1C(F)(F)F)NCCN1CCOCC1 (stereo not given)	-	-	-	-	-
O=C1N/C(=N\S(=O)(=O)Cc2ccccc2)S/C1=C/c1cc([N+](=O)[O-])ccc1O	-	-	15	-	.
CCN(Cc1ccccc1)C(=O)c1oc2ccc(C)cc2c1C	-	-	-	53	-
CC(C)NC(=O)Nc1cccc2c1O[C@H](CN(C)C(=O)Nc1ccccc1)[C@H](C)CN([C@H](C)CO)C2=O	.	-	.	.	-
O=C(CCCN1C(=O)/C(=C\c2cccs2)SC1=S)Nc1ccc(O)cc1C(=O)O	-	-	-	-	-
O=C(Nc1cc(F)ccc1F)N[C@@H]1CC[C@H](CCNC(=O)c2cnccn2)O[C@@H]1CO	.	-	.	.	-
O=C(O)C1Nc2ccc(Br)cc2C2C=CCC12 (stereo not given)	-	.	27	-	-
COc1cc(/C=C/C(=O)OCC(=O)c2ccc[nH]2)ccc1O	-	15	-	-	-
CC(C)CN(C(=O)c1cc([N+](=O)[O-])cc([N+](=O)[O-])c1)C1CCS(=O)(=O)C1 (stereo not given)	-	-	-	-	-
CO[C@H]1CN(C)C(=O)c2cc(NC(=O)Nc3ccccc3F)ccc2OC[C@@H](C)N(CC2CC2)C[C@@H]1C	.	-	.	.	-
Cc1ccc(/C=C2\SC(=S)N(/N=C/c3cc([N+](=O)[O-])ccc3O)C2=O)o1	-	.	26	-	.
C[C@H](CO)N1C[C@H](C)[C@@H](CN(C)S(C)(=O)=O)OCCCC[C@H](C)Oc2ccc(NS(C)(=O)=O)cc2C1=O	.	.	.	.	-
Cc1c(C)n(C)c2ccc(C(=O)NCc3cccs3)cc12	-	-	12	-	-
CCNC(=O)[C@H]1[C@H](CO)[C@H]2Cn3c(ccc(-c4cccnc4)c3=O)[C@H]2N1Cc1ccc2c(c1)OCO2	.	-	.	.	-
Cc1ccc(S(=O)(=O)N[C@@H]2CC[C@@H](CCNS(=O)(=O)Cc3ccccc3)O[C@@H]2CO)cc1	.	-	.	.	-
Cc1ccc(S(=O)(=O)/N=C2/NC(=O)/C(=C\c3cc(Br)cc(Br)c3O)S2)cc1	-	.	50	-	-
C[C@@H]1CN([C@H](C)CO)C(=O)c2c(c3ccccc3n2C)-c2ccccc2CO[C@@H]1CN(C)Cc1cccnc1	.	-	.	.	-
COc1cc(/C=C/C(=O)OCC(=O)N(C)Cc2ccccc2)ccc1O	-	11	-	-	-
CC(C)Cc1cc(C(=O)N2CCCC(CO)(Cc3ccc(F)cc3)C2)no1 (stereo not given)	-	11	-	-	.
CC(C)C#Cc1cnc2c(c1)C(=O)N([C@H](C)CO)C[C@@H](C)[C@H](CN(C)C(=O)c1ccccn1)O2	.	-	.	.	-
COc1ccc2c3c([nH]c2c1)[C@H](CO)N(C(=O)CN(C)C)CC31CN(Cc2ccccc2)C1	.	-	.	.	.
Cc1ccc(S(=O)(=O)Oc2ccccc2/C=C2\SC(=O)NC2=O)cc1	-	11	-	-	.

Screening data: PubChem, Broad Institute
